Results with a measured potency or affinity are listed apart. Inconclusive results are not listed. Active and inactive are the calls of the source. Unless noted, the rule behind the calls is not given here.
Columns and labels:
[1] = PAX8 transcriptional activity inhibition in RMG-I – RMG-I cells, luciferase, cherry-pick, dose response (AID 687027;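 active = every replicate test run called active, with the signal dropping as expected and potency within twice the top valid dose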)
[2] = RMG-1 ovarian cancer cell viability loss – cherry-pick, dose response (AID 687029;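 active = signal drop whose fitted half-maximal concentration is at most twice the top valid dose, in every test run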;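 note: cells exposed to compound for 96 hours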)
[3] = general cell-killing toxicity readout – plate reader, dry powder samples, cytotoxicity control for PAX8 inhibitor project, dose response (AID 743021)
[4] = CMV-driven luciferase expression suppression in HEK293 – cell-based, luminescence, dry powder, counter-screen for Pax8 inhibitor project, dose response (AID 743020;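 active = signal-lowering compounds whose fitted half-maximal concentration is at or below twice the top tested dose in every run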;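 note: HEK293 cells stably expressing the CMV luciferase reporter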)
[5] = IGROV1 cell killing – plate reader, dry powder samples, PAX8 inhibitor project, dose response (AID 743043);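 note: more negative means fewer viable cells or more cytotoxicity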
[6] = OVCAR-3 cell viability loss – plate reader, dry powder samples, PAX8 inhibitor project, dose response (AID 743044); settings: max activity: at 35 µM, hits give low values unless noted
[7] = toxicity toward immortalized ovarian surface epithelium – cell-based, plate reader, dry powder samples, cytotoxicity control for PAX8 inhibitor project, dose response (AID 743045);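 note: 0% = neutral control median and -100% = positive control median; more negative values mean more cell killing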
[8] = OVCAR8 cell viability loss – plate reader, dry powder samples, PAX8 project, dose response (AID 743197)
[9] = A2780 cell killing – plate reader, dry powder samples, cytotoxicity control, dose response (AID 743046);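 note: 0% = neutral control wells and -100% = cytotoxic reference compound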
[10] = IOSE-T80 viability loss, PAX8-independent line – cell-based, cherry-pick, selectivity assay for PAX8 inhibitor project, dose response (AID 687032;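 active = fitted half-maximal concentration for viability loss no higher than twice the top valid dose, in every repeat run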;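 note: cells exposed to compound for 96 h before reading; 0% = neutral control wells and -100% = 2 µM mitoxantrone kill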)

Cc1ccc(/C=C/C(=O)N2CCN(c3cccc(C(F)(F)F)c3)CC2)cc1
inactive: outcome [1] | outcome [2] | outcome [3]

COc1ccc(C(C)NC(=O)c2ccc(Br)cc2)cc1OC (centres undefined)
inactive: outcome [1] | outcome [2] | outcome [4] | outcome [3]

O=C(NCc1ccc(F)cc1)C1(c2cccs2)CCOCC1
inactive: outcome [1] | outcome [2] | outcome [3]

CCCNC(=O)COC(=O)/C=C/c1ccco1
inactive: outcome [1] | outcome [2] | outcome [3]

C[C@H](CO)N1C[C@H](C)[C@@H](CN(C)C(=O)Nc2ccnc(N3CCOCC3)c2)OCc2cnnn2CCCC1=O
inactive: outcome [1] | outcome [2] | outcome [4] | outcome [3] | outcome [5] | max activity [6] 8.36% [at 0.26 µM, hits give low values] | outcome [7] | outcome [8]

COc1ccc(OCCNC(=O)/C=C/c2ccc([N+](=O)[O-])cc2)cc1
inactive: outcome [1] | outcome [2] | outcome [4] | outcome [3]

CC(=O)C1=C(O)C(=O)N(CCc2ccccc2)C1c1ccccc1[N+](=O)[O-] (centres undefined)
inactive: outcome [1] | outcome [2] | outcome [3]

CCNC(=O)C1(C)CCN(C(=O)c2ccccc2F)C1 (centres undefined)
inactive: outcome [1] | outcome [2] | outcome [4] | outcome [3]

OCC1CCCN(C(=S)Nc2ccc(OC(F)F)cc2)C1 (centres undefined)
inactive: outcome [1] | outcome [2] | outcome [3]

O=C(Cc1cccs1)N/N=C/C=C/c1ccccc1
inactive: outcome [1] | outcome [2] | outcome [4] | outcome [3]

CC(C)(C)OC(=O)[C@H](Cc1ccccc1)NC(=O)c1nc[nH]c1C(=O)N[C@@H](Cc1ccccc1)C(=O)OC(C)(C)C
inactive: activity change, negative = inhibition [1] -24.7% [at 8 µM] | outcome [2] | outcome [3]

COC1OC(COCc2ccccc2)C2OC(C)(C)OC2C1O (centres undefined)
inactive: outcome [1] | outcome [2] | outcome [4] | outcome [3]

COc1ccc(-n2nc([N+](=O)[O-])c(=NCc3cccnc3)n2O)cc1
inactive: outcome [1] | outcome [2] | outcome [4] | outcome [3]

O=C(CCN1C(=O)/C(=C/c2ccccc2Cl)SC1=S)Nc1ccccc1C(=O)O
inactive: outcome [1] | outcome [2] | outcome [4] | outcome [3]

Cn1ccnc1SCc1nc2c(cnn2-c2ccccc2)c(=O)[nH]1
inactive: outcome [1] | outcome [2] | outcome [3]

Cc1nnc(N/N=C/c2cccc(C(F)(F)F)c2)n1N
inactive: outcome [1] | outcome [2] | outcome [3]

C[C@@H]1CN([C@@H](C)CO)C(=O)CCCn2nncc2CO[C@H]1CN(C)S(=O)(=O)c1ccc(Cl)cc1
inactive: outcome [1] | outcome [2] | outcome [3]

O=[N+]([O-])c1cc(-c2nnc(-c3ccccc3)o2)ccc1Oc1ccc(Cl)cc1
inactive: outcome [1] | outcome [2] | outcome [3]

Cc1cc(OCCCn2cnc3ccccc3c2=O)ccc1[N+](=O)[O-]
inactive: outcome [1] | outcome [2] | outcome [4] | outcome [3]

CCN1CCN(c2nc(-c3cccs3)nc3ccccc23)CC1
inactive: outcome [1] | activity change, negative = inhibition [2] 16.7% [at 8 µM] | outcome [3]

CN(C(=O)COC(=O)C1CCN(S(=O)(=O)c2c(Cl)cccc2Cl)CC1)C1CCS(=O)(=O)C1 (centres undefined)
inactive: outcome [1] | outcome [2] | outcome [4] | outcome [3]

COc1ccc2c(c1)OC/C(=C/c1cccs1)C2=O
inactive: outcome [1] | outcome [2] | outcome [3]

Cc1ccc(NC(=O)c2c([N+](=O)[O-])c(C(C)(C)C)nn2C)c(C)c1
inactive: outcome [1] | outcome [2] | outcome [3]

O=C(Nc1ccccc1)N1CCCCN2[C@@H](CO)[C@@H](c3ccc(C#Cc4ccccc4)cc3)[C@@H]2C1
inactive: outcome [1] | outcome [2] | outcome [4] | outcome [3]

COc1ccc(C(=O)N/N=C/c2ccc(OC(=O)c3cccs3)cc2)cc1
inactive: outcome [1] | outcome [2] | outcome [3]

COc1ccc(C(=O)NC(=S)NNC(=O)COc2ccccc2)cc1
inactive: outcome [1] | outcome [2] | outcome [3]

Cc1ccc(-c2nc(C)sc2CC(=O)OCC(=O)Nc2cccc([N+](=O)[O-])c2)cc1
inactive: outcome [1] | outcome [2] | outcome [3]

CN(C)CC#Cc1ccc([C@@H]2[C@H](CO)N3CCCCN(C(=O)Nc4ccc(F)cc4)C[C@@H]23)cc1
inactive: outcome [1] | outcome [2] | outcome [4] | outcome [3] | outcome [5] | max activity [6] 29.4% [at 0.26 µM, hits give low values] | outcome [7] | outcome [9] | outcome [8]

CCCCCCCCNC(=O)c1cnccn1
inactive: outcome [1] | outcome [2] | outcome [4] | outcome [3]

Cc1ccc2nc(-c3ccc(NC(=S)NC4CC(C)(C)NC(C)(C)C4)cc3)sc2c1
inactive: outcome [1] | outcome [2] | outcome [3]

O=C(Cc1ccc(F)cc1)OCC(=O)N1CCN(S(=O)(=O)c2ccc(Cl)cc2)CC1
inactive: outcome [1] | outcome [2] | outcome [4] | outcome [3]

COc1ccc(N(C(=O)CCl)C(C(=O)NCCc2ccccc2)c2cccs2)cc1 (centres undefined)
inactive: outcome [2]

Nc1ncnc2c(C3OC(CO)C(O)C3O)c[nH]c12 (centres undefined)
inactive: outcome [2]

O=C(CCC(=O)c1ccccc1)NCCc1c[nH]c2ccccc12
inactive: outcome [1] | outcome [4] | outcome [3]

C[C@@H]1CN([C@@H](C)CO)C(=O)Cc2cc(NS(=O)(=O)c3ccc(Cl)cc3)ccc2O[C@H]1CN(C)Cc1ccc(C(F)(F)F)cc1
inactive: outcome [1] | outcome [10] | outcome [4] | outcome [3] | outcome [5] | max activity [6] 14.3% [at 0.26 µM, hits give low values] | outcome [7] | outcome [9] | outcome [8]

Cc1nnc(N/N=C/c2cc(C)n(-c3ccc(F)cc3)c2C)n1N
inactive: outcome [1] | outcome [4] | outcome [3]

CN=c1scc(-c2ccccc2F)n1/N=C/c1ccc[nH]1
inactive: outcome [2]

CCCNC(=O)COc1nc2ccccc2nc1N1CCOCC1
inactive: outcome [1] | outcome [4] | outcome [3]

CNC[C@@H]1Oc2ccc(NC(=O)NC(C)C)cc2CC(=O)N([C@@H](C)CO)C[C@@H]1C
inactive: outcome [1] | outcome [4] | outcome [3] | outcome [5] | max activity [6] 22.5% [at 0.5 µM, hits give low values] | outcome [7] | outcome [9] | outcome [8]

COc1ccc(NC(=O)N2CCCCN3[C@@H](CO)[C@@H](c4ccc(C#Cc5ccccc5)cc4)[C@@H]3C2)cc1
inactive: outcome [2]

CC1CN(CC(O)COC(c2ccccc2)c2ccccc2)CC(C)O1 (centres undefined)
inactive: outcome [1] | outcome [4] | outcome [3]

CNC[C@H]1Oc2ccc(NC(=O)NC(C)C)cc2CC(=O)N([C@@H](C)CO)C[C@@H]1C
inactive: outcome [1] | outcome [10] | outcome [4] | outcome [3] | outcome [5] | max activity [6] 12.2% [at 2.1 µM, hits give low values] | outcome [7] | outcome [9] | outcome [8]

Cc1cc(Nc2ccc3c(c2)OCCO3)c2ccccc2n1
inactive: outcome [1] | outcome [3]

COc1cc(OC)cc(C(=O)NCC(=O)OCC(=O)c2cc(C)n(Cc3ccco3)c2C)c1
inactive: outcome [1] | outcome [4] | outcome [3]

COc1ccc(OCc2cccc(C(=O)Nn3cc([N+](=O)[O-])cn3)c2)cc1
inactive: outcome [2]

Clc1ccc(Cn2ncc3c(N4CCN(c5ccccc5)CC4)ncnc32)cc1
inactive: outcome [2]

C[C@@H]1CN([C@@H](C)CO)S(=O)(=O)c2ccc(C#Cc3ccncc3)cc2O[C@@H]1CN(C)C(=O)C1CCCCC1
inactive: outcome [1] | outcome [10] | outcome [4] | outcome [3] | outcome [5] | max activity [6] -17.5% [at 1 µM, hits give low values] | outcome [7] | outcome [9] | outcome [8]
